PubChem BioAssay AID1159580 (chemical genetic matrix, 2015)
Several values for one entry are separate records, joined by “and”; a condition that tells them apart may be missing. Equal values may be shown once. The campaign covered roughly 5,500 compounds. About 2,000 (36%) were called active. Another 18% or so got no clear call; they are omitted. No stated cut-off is given here; in the data, active means normalized growth mostly below about 0.91 (no sharp cut-off); inconclusive means no clear call, values can overlap the other calls; inactive means mostly above about 0.92. Some of the results follow.

Test: chemical genetic growth profiling, strain panel (AID 1159580);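 further: tested at 20 µM; growth read once vehicle control cultures reached saturation at 30 °C; 1 = growth at the plate median or of vehicle wells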
Settings: S. cerevisiae deletion strains, growth OD

Measured: normalized growth

O=C1c2ccccc2C(=O)C1c1ccccc1
inactive: locus YAL013W, strain DEP1, stronger effect = lower value 0.975 | locus YAL021C, strain ccr4, stronger effect = lower value 1.01 | locus YAL026C, strain drs2, stronger effect = lower value 1 | locus YAL030W, strain snc1, stronger effect = lower value 1 | locus YBL061C, strain skt5, stronger effect = lower value 0.998 | locus YBR009C, strain hhf1, stronger effect = lower value 1.01 | locus YBR021W, strain FUR4, stronger effect = lower value 1 | locus YBR023C, strain chs3, stronger effect = lower value 1 | locus YBR171W, strain sec66, stronger effect = lower value 0.957 | locus YBR229C, strain ROT2, stronger effect = lower value 1 and 0.94 | locus YBR231C, strain swc5, stronger effect = lower value 1.01 | locus YBR279W, strain paf1, stronger effect = lower value 0.993 | locus YCL011C, strain gbp2, stronger effect = lower value 1 | locus YCL016C, strain dcc1, stronger effect = lower value 1.01 | locus YCL029C, strain bik1, stronger effect = lower value 1.01 | locus YCL061C, strain MRC1, stronger effect = lower value 1 and 0.995 | locus YCL069W, strain vba3, stronger effect = lower value 0.995 | locus YCR088W, strain abp1, stronger effect = lower value 0.988 | locus YDL005C, strain med2, stronger effect = lower value 1 | locus YDL035C, strain GPR1, stronger effect = lower value 1.01 | locus YDL040C, strain nat1, stronger effect = lower value 1 | locus YDL074C, strain BRE1, stronger effect = lower value 1 | locus YDL101C, strain DUN1, stronger effect = lower value 1.01 and 0.909 | locus YDL134C, strain PPH21, stronger effect = lower value 1.01 | locus YDL185W, strain tfp1, stronger effect = lower value 0.991 | locus YDL192W, strain arf1, stronger effect = lower value 1.01 | locus YDR001C, strain nth1, stronger effect = lower value 0.981 | locus YDR069C, strain doa4, stronger effect = lower value 0.996 | locus YDR101C, strain arx1, stronger effect = lower value 1 | locus YDR137W, strain rgp1, stronger effect = lower value 0.995 | locus YDR150W, strain NUM1, stronger effect = lower value 0.998 and 1.01 | locus YDR159W, strain sac3, stronger effect = lower value 1.01 | locus YDR162C, strain NBP2, stronger effect = lower value 0.995 | locus YDR195W, strain ref2 0.997 | locus YDR297W, strain sur2, stronger effect = lower value 0.993 | locus YDR318W, strain mcm21, stronger effect = lower value 1.01 | locus YDR334W, strain swr1, stronger effect = lower value 0.996 | locus YDR335W, strain msn5, stronger effect = lower value 0.995 | locus YDR388W, stronger effect = lower value 1.02 | locus YDR392W, strain spt3, stronger effect = lower value 0.918 | locus YDR502C, strain sam2, stronger effect = lower value 1 | locus YEL003W, strain gim4, stronger effect = lower value 0.991 | locus YEL037C, strain rad23, stronger effect = lower value 0.992 | locus YEL061C, strain CIN8 (second series), stronger effect = lower value 0.986 | locus YEL061C, strain CIN8, stronger effect = lower value 0.998 and 0.977 | locus YER015W, strain faa2, stronger effect = lower value 1.01 | locus YER016W, strain bim1, stronger effect = lower value 1 | locus YER110C, stronger effect = lower value 1.01 | locus YER111C, strain swi4, stronger effect = lower value 0.999 | locus YER155C, strain BEM2 (second series), stronger effect = lower value 1 | locus YER155C, strain BEM2, stronger effect = lower value 0.989 | locus YER167W, strain BCK2, stronger effect = lower value 0.997 | locus YFR010W, strain ubp6, stronger effect = lower value 1 | locus YGL078C, strain dbp3, stronger effect = lower value 0.99 | locus YGL086W, strain mad1, stronger effect = lower value 0.997 | locus YGL167C, strain pmr1, stronger effect = lower value 1 | locus YGL173C, strain kem1, stronger effect = lower value 1.02 | locus YGL227W, strain vid30, stronger effect = lower value 0.978 | locus YGL240W, strain doc1, stronger effect = lower value 1.01 | locus YGL248W, strain PDE1, stronger effect = lower value 1 | locus YGL253W, strain hxk2, stronger effect = lower value 0.998 | locus YGR078C, strain PAC10, stronger effect = lower value 0.942 | locus YGR135W, strain pre9, stronger effect = lower value 1.01 | locus YGR229C, strain SMI1, stronger effect = lower value 1.01 and 1.05 | locus YGR252W, strain gcn5, stronger effect = lower value 0.998 | locus YHR013C, strain ard1, stronger effect = lower value 0.974 | locus YHR027C, strain rpn1, stronger effect = lower value 0.997 | locus YHR030C, strain SLT2, stronger effect = lower value 1 and 0.957 and 0.982 | locus YHR079C, strain IRE1 (second series), stronger effect = lower value 1.01 | locus YHR079C, strain IRE1, stronger effect = lower value 0.95 | locus YHR087W, strain rtc3, stronger effect = lower value 0.923 | locus YHR094C, strain hxt1, stronger effect = lower value 1.01 | locus YHR129C, strain ARP1, stronger effect = lower value 0.992 | locus YHR142W, strain chs7, stronger effect = lower value 1 | locus YHR200W, strain rpn10, stronger effect = lower value 1.01 | locus YIL066C, strain RNR3, stronger effect = lower value 1.01 | locus YIL073C, strain SPO22, stronger effect = lower value 1.03 | locus YIL125W, strain kgd1, stronger effect = lower value 0.989 | locus YIR030C, strain dcg1, stronger effect = lower value 1 | locus YJL092W, strain hpr5, stronger effect = lower value 0.983 | locus YJL095W, strain BCK1 (second series), stronger effect = lower value 1 | locus YJL095W, strain BCK1, stronger effect = lower value 0.984 and 0.97 | locus YJL115W, strain asf1, stronger effect = lower value 0.99 | locus YJL129C, strain trk1, stronger effect = lower value 0.978 | locus YJL134W, strain LCB3, stronger effect = lower value 0.993 | locus YJL154C, strain vps35, stronger effect = lower value 0.991 | locus YJL164C, strain tpk1, stronger effect = lower value 1 | locus YJL166W, strain qcr8, stronger effect = lower value 1.01 | locus YJL168C, strain set2, stronger effect = lower value 1.01 | locus YJL187C, strain SWE1 (second series), stronger effect = lower value 1 | locus YJL187C, strain SWE1, stronger effect = lower value 1 | locus YJR043C, strain POL32, stronger effect = lower value 1.01 and 0.982 | locus YJR066W, strain TOR1, stronger effect = lower value 0.92 | locus YJR075W, strain HOC1, stronger effect = lower value 1.01 and 0.971 | locus YKL009W, strain mrt4, stronger effect = lower value 0.974 | locus YKL068W, stronger effect = lower value 0.989
